Screening results from PubChem.
HT1080 IDH1KD tx = qHTS for induction of synthetic lethality in tumor cells producing 2HG: qHTS for the HT-1080-IDH1KD cell line. HT-1080 IDH1 knockdown viability, ATP luminescence, 48 h. actives 2% (n = 360,000). Potency, µM (highest dose often 46.1 µM), usual class: cytotoxic
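Assay cells: HT-1080 with IDH1 knockdown, 750 per well, RPMI/5% FBS. Exposure: 48 h at 37 °C following 2 h pre-incubation. Read: CellTiter-Glo luminescence; fitted concentration-response, curve class assigned.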
TDP1 cell CPT = qHTS for Inhibitors of human tyrosyl-DNA phosphodiesterase 1 (TDP1): qHTS in cells in presence of CPT. Potency, µM (doses to about 46.2 µM), hits mostly inhibitors. AID 686979, 2013. chicken DT40 Tdp1-/-;hTDP1 cells + 20 nM CPT, ATP luminescence, 48 h. actives 12% (n = 420,000); note: nearly all actives have a fitted effect of over 55% in size
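Cell growth measured by CellTiter-Glo luminescence after a minimum 48 h, 37 C compound exposure with 20 nM CPT in Tdp1-knockout DT40 cells stably expressing hTDP1, seeded 400/well; qHTS titration format.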
IL1B secr inh = qHTS for Inhibitors of Inflammasome Signaling: IL-1-beta AlphaLISA Primary Screen; THP-1 LPS/ATP IL-1B secretion, AlphaLISA, 16 h; hits give low values; activity change, % at 57.5 µM; actives 4.7% (n = 360,000); AID 743279, 2014; in the data active = activity change below about -50%; inconclusive = mostly about -30% to -49%
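Secreted IL-1B measured by AlphaLISA bead assay after 16 h compound exposure of THP-1 cells; compounds (final up to 57.5 uM) added 1 h before LPS (250 ng/mL) and ATP (1.25 mM) stimulation; lower signal means less secretion.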
HT1080NT lethal = qHTS for induction of synthetic lethality in tumor cells producing 2HG: qHTS for the HT-1080-NT fibrosarcoma cell line. Potency, µM (series often up to 46.1 µM), usual class: cytotoxic. AID 686970, 2013. HT-1080-NT fibrosarcoma viability, CellTiter-Glo ATP luminescence, 48 h. actives 1.6% (n = 360,000);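 note: NT is the 2HG producing partner of a matched IDH1 knockdown line; nearly all actives have a fitted effect of over 55% in size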
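Viability of the 2HG-overproducing fibrosarcoma line after 48 hours of compound exposure at 37 degrees C was determined by luminescence with CellTiter-Glo, and concentration-effect curves were then fitted and categorized.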
ELG1 repair inh = qHTS screen for small molecules that inhibit ELG1-dependent DNA repair in human embryonic kidney (HEK293T) cells expressing luciferase-tagged ELG1; HEK293T ELG1-luciferase reporter, luminescence, 16 h; DNA damage induced by 5-fluorouridine; Potency, µM (titrated, usually from 46.1 µM), actives largely listed as inhibitors; actives 2.3% (n = 330,000); note: nearly all actives have a fitted effect of over 55% in size
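Step one: seed 2,000 cells per well. Step two: pin-transfer compound or DMSO alongside 5-fluorouridine. Step three: incubate 16 hr, 37 °C, 5% CO2. Step four: add ONE-Glo, wait 30 min, read luminescence.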
TDP1 cell noCPT = qHTS for Inhibitors of human tyrosyl-DNA phosphodiesterase 1 (TDP1): qHTS in cells in absence of CPT. DT40 Tdp1-/- hTDP1 cells, no CPT, ATP luminescence, 48 h. Potency, µM (doses to about 46.2 µM), hits mostly inhibitors. actives 15% (n = 420,000); note: nearly all actives have a fitted effect of over 55% in size
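Camptothecin absent (DMSO only). Human TDP1-complemented DT40 knockout cells, 400 cells/well, 37 °C for minimum 48 hr; ATP measured via CellTiter-Glo, 30 min dark incubation, luminescence.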
Numbers stand for hits; 0 = inactive; ? = inconclusive; - = no result given; [ ] = another dose, or the depositor's remark. A selection: hits, their analogues and other compounds. The true share with any hit is near 19%. Unless noted, calls come from the whole dose curve; as a rule, active = well fitted curve in the direction sought with a large enough effect; inconclusive = small, poorly fitted or top-dose-only effect, or another doubt; inactive = no such curve, though single readings can be large; an effect the other way counts as inactive or inconclusive.

SMILES	HT1080 IDH1KD tx	TDP1 cell CPT	IL1B secr inh	HT1080NT lethal	ELG1 repair inh	TDP1 cell noCPT
CCOc1ccc(CNc2ccc3c(c2)ncn3C)cc1	0	0	0	0	0	?
Clc1ccc(-c2cn(-c3ccc(Cl)cc3)c3[n+]2CCCCC3)cc1	0	8.2µM	0	0	?	7.31µM
COc1ccc(N(CC(=O)NCCSc2ccccn2)S(=O)(=O)c2ccccc2)cc1Cl	0	16µM	0	0	?	?
Cc1cccc(N2CCN(C(=O)c3ccc4c(c3)N(Cc3cccc(Cl)c3)C(=O)c3ccccc3S4=O)CC2C)c1 (centres undefined)	-	5.8µM	-	-	-	6.5µM
COc1ccc(/C=C/C(=O)c2cc(F)ccc2OC(=O)c2ccccc2)cc1OC	1.6µM	0.41µM	?	?	-	0.41µM
Cc1ccc(OCCC(=O)Nc2ccc(F)c(F)c2)cc1	0	0	0	0	0	?
Cc1cc(C)nc(Nc2n[nH]c(COc3cccc4ccccc34)n2)n1	0	2.9µM	0	0	0	3.3µM
CC(C)c1cccc(-c2ccc3c(c2)S(=O)(=O)c2cccc(C(=O)NCc4ccccc4Cl)c2C3=O)c1	0	2.59µM	0	0	0	6.51µM
CCOc1ccc(CCNC(=O)CN2C(=O)CCSc3ccccc32)cc1	0	0	0	0	0	?
Cc1cc(C)c(C(=O)COC(=O)c2cccc(S(=O)(=O)N3CCOCC3)c2)cc1C	0	?	0	0	-	?
O=C(c1ccc(Br)cc1)N1CCCc2ccccc21	0	0	0	0	0	?
CCCCC(=O)Nc1ccccc1CC	0	0	0	0	0	0
COc1cc(NC(=O)c2cc(-c3ccc(Cl)c(Cl)c3)on2)cc(OC)c1OC	-	8.2µM	-	-	-	?
C=CC[C@@H](CC(=O)N(CCO)Cc1ccccc1)C(=O)N[C@H](COC(=O)[C@@H](CC=C)Cc1ccc(F)cc1)Cc1c[nH]c2ccccc12	?	?	0	?	21µM	?
COc1cccc(/C=N/NC(=O)c2oc3nc(-c4ccccc4)cc(-c4ccco4)c3c2N)c1	0	0	-57.9	0	16.4µM	13µM
COCCNC(=O)c1ccc(N2CC3CC(C2)c2cccc(=O)n2C3)c(NC(=O)c2ccccc2Br)c1 (centres undefined)	0	0	0	0	-	0
CN(C(=O)c1ccc(NC(=O)C2CCCN(C(=O)OC(C)(C)C)C2)cc1)C1CCC1 (centres undefined)	0	?	0	0	?	16.4µM
Oc1cccc(NC(=S)N=Nc2c(O)[nH]c3ccccc23)c1	?	?	0	?	?	13µM
COc1cccc(C(C)(O)c2nc(-c3cc(F)cc(F)c3)cs2)c1 (centres undefined)	?	?	0	23µM	-	23µM
Cc1cc(C)cc(N=Cc2ccc([N+](=O)[O-])s2)c1	20.6µM	2.59µM	-103.8	?	?	2.59µM
C/C=C/C(=O)OCC(=O)Nc1ccc(OC)c(OC)c1	0	0	0	0	0	0
C=CC[C@H](CC(=O)N(CCO)Cc1ccccc1)C(=O)N[C@H](C)COC(=O)[C@@H](CC=C)CC(=O)OC(C)(C)C	0	?	0	0	?	18µM
FC(F)(F)c1cccc(N2CCN(Cc3nnc(-c4ccc5c(c4)OCO5)o3)CC2)c1	-	?	-	-	-	16µM
CCOC(=O)C1(C(=O)OCC)C(C(=O)c2ccccc2)C1c1ccccc1 (centres undefined)	0	?	0	0	-	?
COc1ccc2c(CNCCc3ccco3)c(C(=O)O)n(Cc3ccccc3)c2c1	-	0	-	-	-	?
SMILES	HT1080 IDH1KD tx	TDP1 cell CPT	IL1B secr inh	HT1080NT lethal	ELG1 repair inh	TDP1 cell noCPT
Cc1ccc(CNC(=O)c2c(O)nc3ccccn3c2=O)cc1	-	?	-	-	-	29µM
CCc1ccc(N2C(=O)C(Cl)=C(Nc3ccc(C(=O)N4CCCC4)cc3)C2=O)cc1	0	0	-92	0[9.24 µM]	0	0
COc1cccc(N2CCN(S(=O)(=O)c3ccc4c(c3)CC(C)N4C(=O)C3CC3)CC2)c1 (centres undefined)	0	?	0	0	0	0
CC(NCC(=O)Nc1ccccc1C(=O)NC1CC1)c1ccc(Cl)cc1 (centres undefined)	0	?	?	0	-	12µM
COCCN(C(=O)CCc1nnc(CCc2c[nH]c3ccccc23)o1)C(C)C	0	0	0	0	0	0
O=C(Nc1nc(-c2ccncc2)cs1)c1ccco1	0	?	0	0	?	11µM
COc1ccc(NS(=O)(=O)c2ccc(N3CCCC3=O)cc2)cn1	18µM	4.6µM	0	15µM	?	6.5µM
COc1cc(OC)c(NC(=O)CN2CCCN(Cc3ccccc3C)S2(=O)=O)cc1Cl	-	?	-	-	-	0
O=C(NC1CC1)c1ccc2c(Cl)c3c(nc2c1)CCCC3	0	?	0	0	0	?
CCn1cc([N+](=O)[O-])c(C(=O)Nc2nc(-c3ccc(C)cc3)c(C)s2)n1	?	0	-55	0	?	0
O=C(Nc1ccc(F)c(F)c1)c1oc2ccccc2c1NC(=O)C1CCCO1 (centres undefined)	0	?	0	0	0	5.17µM
COc1cc(C(O)c2nc(-c3cncnc3)cs2)ccc1F (centres undefined)	0	0	0	0	-	0
S=C(NCc1ccc2c(c1)OCO2)NCc1ccc2c(c1)OCO2	0	0	0	0	0	0
COC/C=C/C1=CC2=CC(=O)C(C)(OC(=O)c3cnc4ccccc4n3)C(=O)C2=CN1CC1CC1 (centres undefined)	0	0	0	0	-	?
CC(C)Cn1nc(C(=O)Nc2cccc(C(=O)NC3CC3)c2)c2ccccc2c1=O	0	?	0	0	16µM	18µM
CCc1ccc2occ(CC(=O)Nc3c(C(=O)c4ccc(C)cc4)oc4ccccc34)c2c1	-	0	-	-	-	0
CCc1nc(N2CCN(S(C)(=O)=O)CC2)c2c3c(sc2n1)CCCC3	0	?	0	0	0	?
N=C(N)Sc1nc(N2CCCCC2)nc(N2CCCCC2)n1	0	0	0	0	0	0
CCN1CC(c2ccccc2)C(c2ccc(Cl)cc2)=N1 (centres undefined)	0	0	0	0	0	0
Cc1sc2nc(CN3CCCCC3)nc(Nc3ccc4c(c3)OCCO4)c2c1C	0	0	0	0	0	0
Cc1ccc(C2=CC(c3cccs3)n3nnnc3N2)cc1 (centres undefined)	0	?	0	0	?	0
CN(C)c1ccc(/C=C/c2nc3ccccc3o2)cc1	-	0	-	-	-	?
CN(C)c1ccc(/C=N/NC(=O)C[n+]2ccccc2)cc1	0	0	0	0	-	0
OCCN1CCN(c2nc(N3CCCCC3)nc(N3CCCCC3)n2)CC1	0	?	0	0	?	18µM
